Experimental data as given in PubChem BioAssay (NCATS).
Inconclusive results are not listed. Unless noted, the call rests on the fitted dose curve; in most records, active means well fitted curve in either direction with a large enough effect (not every such curve was filed as active); inconclusive means small, poorly fitted or top-dose-only effect, or another doubt; inactive means flat fitted curve, though single readings scatter.

target: Lysosomal acid glucosylceramidase (Homo sapiens) (UniProt P04062); assay: Glucocerebrosidase-p2 (AID 348; in the data active means potency below about 10 µM; further: potency means the concentration at half of the fitted maximal effect); conditions: purified GBA, blue fluorogenic substrate, 40 min
How it was run: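 Compounds titrated from 0.6 nM upwards against 0.2 nM enzyme in pH 5.9 citric acid/KH2PO4, taurocholate, tween-20; blue fluorogenic substrate 80 uM, 40 min room temperature, stopped and read Ex 365/Em 440 for AC50.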

Chain of Lysosomal acid glucosylceramidase (Homo sapiens) (P04062 whole entry, looked up): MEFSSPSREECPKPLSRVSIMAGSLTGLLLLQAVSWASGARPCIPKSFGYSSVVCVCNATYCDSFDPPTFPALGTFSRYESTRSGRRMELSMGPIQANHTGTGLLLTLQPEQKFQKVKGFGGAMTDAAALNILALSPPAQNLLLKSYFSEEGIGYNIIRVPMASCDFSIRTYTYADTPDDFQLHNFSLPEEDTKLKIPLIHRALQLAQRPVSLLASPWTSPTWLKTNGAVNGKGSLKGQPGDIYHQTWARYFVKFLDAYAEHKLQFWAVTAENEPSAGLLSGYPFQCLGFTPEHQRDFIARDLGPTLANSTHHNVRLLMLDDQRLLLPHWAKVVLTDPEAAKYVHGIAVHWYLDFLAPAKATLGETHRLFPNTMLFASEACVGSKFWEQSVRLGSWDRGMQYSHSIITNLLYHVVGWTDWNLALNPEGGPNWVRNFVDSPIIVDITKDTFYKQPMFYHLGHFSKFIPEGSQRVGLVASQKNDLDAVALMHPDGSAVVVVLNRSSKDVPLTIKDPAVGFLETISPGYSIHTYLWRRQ

Potency, inactive:
CCNc1ncc2nc(-c3cc(F)cc(F)c3)c(=O)n(C)c2n1 > 11.4 µM
CC(=O)NCCNc1ccnc(-c2ccccc2C(F)(F)F)n1 > 11.4 µM
CCNc1ncc2nc(-c3cc(F)cc(F)c3)c(=O)n(C[C@H]3CCCO3)c2n1 > 11.4 µM
COc1cccc(-c2cncnc2N(C)Cc2ccco2)c1 > 11.4 µM
COc1ccccc1-c1ccc2ncnc(NC3CCNCC3)c2c1 > 11.4 µM
O=c1cnc2cnc(N3CCOCC3)nc2n1C1CC1 > 11.4 µM
CCNc1ncc2nc(C)c(=O)n(-c3ccc(OC)cc3)c2n1 > 11.4 µM
CCNc1ncc2nc(C)c(=O)n(Cc3cccs3)c2n1 > 11.4 µM
Cn1c(=O)c(-c2cccs2)nc2cncnc21 > 11.4 µM
CN(C)c1ncc2ncc(=O)n(C3CC3)c2n1 > 11.4 µM
CCNc1ncc2nc(C)c(=O)n(Cc3ccc(F)cc3)c2n1 > 11.4 µM
CN(C)C(=O)c1ccc(-c2nc(NC3CCNCC3)c3ccccc3n2)cc1 > 11.4 µM
COc1ccccc1CNc1ncncc1-c1cccnc1 > 11.4 µM
COc1cccc(Nc2ncc3nc(C)c(=O)n(C)c3n2)c1 > 11.4 µM
Cc1cnc(CNc2ncncc2-c2cccc(C#N)c2)cn1 > 11.4 µM
Cc1nc2cnc(Nc3ccccc3)nc2n(C2CC2)c1=O > 11.4 µM
CCNc1ncc2nc(C)c(=O)n(C3CC3)c2n1 > 11.4 µM
CCNc1ncc2nc(-c3cn(C)c4ccccc34)c(=O)n(-c3ccc(OC)cc3)c2n1 > 11.4 µM
CN(C)C(=O)c1ccc(-c2cncnc2N2CCNCC2)cc1 > 11.4 µM
Cc1noc(C)c1-c1ccc2ncnc(NC3CCNCC3)c2c1 > 11.4 µM
CCNc1ncc2nc(C)c(=O)n(C)c2n1 > 11.4 µM
COc1ccc(CNc2ncncc2-c2cccnc2)c(OC)c1 > 11.4 µM
COc1ccc(-n2c(=O)cnc3cnc(N4CCOCC4)nc32)cc1 > 11.4 µM
Fc1ccc(Nc2ncncc2-c2ccoc2)cc1 > 11.4 µM
Cn1c(=O)cnc2cnc(OCc3ccccc3)nc21 > 11.4 µM
COc1cccc(Nc2ncc3nc(C)c(=O)n(CCc4ccccc4)c3n2)c1 > 11.4 µM
COc1ccc2[nH]cc(CCNc3ncncc3-c3c(C)noc3C)c2c1 > 11.4 µM
Cc1noc(C)c1-c1cc(Nc2ccccc2)ncn1 > 11.4 µM
COc1ccc(Oc2ncc3ncc(=O)n(C)c3n2)cc1 > 11.4 µM
COCCNc1cc(-c2ccccc2C)ncn1 > 11.4 µM
c1ccc2c(NC3CCNCC3)nc(-c3ccoc3)nc2c1 > 11.4 µM
c1csc(CNc2cc(-c3ccoc3)ncn2)c1 > 11.4 µM
COc1ccc(CNc2cc(-c3ccoc3)ncn2)c(OC)c1 > 11.4 µM
O=c1cnc2cnc(Nc3ccccc3)nc2n1Cc1ccc(F)cc1 > 11.4 µM
Fc1ccc(Nc2ccnc(-c3ccoc3)n2)cc1 > 11.4 µM
COc1ccccc1-c1cc(NCc2ccccc2)ncn1 > 11.4 µM
N#Cc1cccc(-c2cncnc2NCc2cccs2)c1 > 11.4 µM
CNc1cc(-c2c(C)noc2C)ncn1 > 11.4 µM

tested on: not listed separately; assay: AP1 Signaling Pathway (AID 357); conditions: ME-180 (cervical carcinoma) AP-1-bla reporter, EGF-induced, beta-lactamase ratio, 5 h; at 7.69 µM (top of the series) unless noted;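 further: ME-180 reporter cells stimulated with EGF at its EC50 level; on the % scale 0 is the no-effect control and ±100 the full control effect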
How it was run: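 A ratiometric CCF4 readout (405 nm excitation; 460 and 530 nm emission) quantified AP-1-driven beta-lactamase in ME-180 cells after 5 h with compound and EC50 EGF; AC50 values were derived for activators and inhibitors.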

Activity change, negative = inhibition, inactive:
CC(=O)NCCNc1ccnc(-c2ccccc2C(F)(F)F)n1 0.161%
CCNc1ncc2nc(-c3cc(F)cc(F)c3)c(=O)n(C[C@H]3CCCO3)c2n1 7.28%
COc1cccc(-c2cncnc2N(C)Cc2ccco2)c1 -8.71%
COc1ccccc1-c1ccc2ncnc(NC3CCNCC3)c2c1 2.47%
O=c1cnc2cnc(N3CCOCC3)nc2n1C1CC1 18.1%
CCNc1ncc2nc(C)c(=O)n(-c3ccc(OC)cc3)c2n1 -29.8%
CCNc1ncc2nc(C)c(=O)n(Cc3cccs3)c2n1 19%
Cn1c(=O)c(-c2cccs2)nc2cncnc21 16%
CN(C)c1ncc2ncc(=O)n(C3CC3)c2n1 0.558%
CCNc1ncc2nc(C)c(=O)n(Cc3ccc(F)cc3)c2n1 -0.98%
CN(C)C(=O)c1ccc(-c2nc(NC3CCNCC3)c3ccccc3n2)cc1 7.64%
COc1ccccc1CNc1ncncc1-c1cccnc1 3.62%
COc1cccc(Nc2ncc3nc(C)c(=O)n(C)c3n2)c1 -0.695%
Cc1cnc(CNc2ncncc2-c2cccc(C#N)c2)cn1 15%
Cc1nc2cnc(Nc3ccccc3)nc2n(C2CC2)c1=O -25.6%
CCNc1ncc2nc(C)c(=O)n(C3CC3)c2n1 -8.59%
CCNc1ncc2nc(-c3cn(C)c4ccccc34)c(=O)n(-c3ccc(OC)cc3)c2n1 -24.5%
CN(C)C(=O)c1ccc(-c2cncnc2N2CCNCC2)cc1 -5.59%
Cc1noc(C)c1-c1ccc2ncnc(NC3CCNCC3)c2c1 17.3%
CCNc1ncc2nc(C)c(=O)n(C)c2n1 -6.84%
COc1ccc(CNc2ncncc2-c2cccnc2)c(OC)c1 3.11%
COc1ccc(-n2c(=O)cnc3cnc(N4CCOCC4)nc32)cc1 4.95%
Fc1ccc(Nc2ncncc2-c2ccoc2)cc1 -7.98%
Cn1c(=O)cnc2cnc(OCc3ccccc3)nc21 -10.8%
COc1cccc(Nc2ncc3nc(C)c(=O)n(CCc4ccccc4)c3n2)c1 -17.7%
COc1ccc2[nH]cc(CCNc3ncncc3-c3c(C)noc3C)c2c1 -11.4%
Cc1noc(C)c1-c1cc(Nc2ccccc2)ncn1 -11.6%
COc1ccc(Oc2ncc3ncc(=O)n(C)c3n2)cc1 -12.2%
COCCNc1cc(-c2ccccc2C)ncn1 5.04%
CS(=O)(=O)Nc1cccc(-c2cncnc2Nc2ccc(F)cc2)c1 -19.4%
c1ccc2c(NC3CCNCC3)nc(-c3ccoc3)nc2c1 8.91%
c1csc(CNc2cc(-c3ccoc3)ncn2)c1 -0.901%
COc1ccc(CNc2cc(-c3ccoc3)ncn2)c(OC)c1 -15.9%
O=c1cnc2cnc(Nc3ccccc3)nc2n1Cc1ccc(F)cc1 -17.4%
Fc1ccc(Nc2ccnc(-c3ccoc3)n2)cc1 -6.54%
COc1ccccc1-c1cc(NCc2ccccc2)ncn1 3.71%
N#Cc1cccc(-c2cncnc2NCc2cccs2)c1 -2.15%
CNc1cc(-c2c(C)noc2C)ncn1 25.4%
